The record followed here is the supplement of paper PMC4954754.

± gives the uncertainty stated by the source.

The subject of the experiment is HEK293T-Rex XBP1-RLuc. Put plainly: XBP1-RLuc splicing reporter activation, triplicate, relative to 500 nM thapsigargin (% of thapsigargin); higher = stronger IRE1/XBP1s reporter activation. The note with it: 6.8 µM; 18 h; screen: confirmation. How it is done:
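HEK293T-Rex cells stably expressing the ERSE-firefly luciferase (BiP promoter, ATF6-preferring) or XBP1-splicing Renilla luciferase (IRE1/XBP1s) reporter, 1536-well plates, compound at 6.8 µM for 18 hr at 37 °C; luminescence read […] and expressed as % activation = 100*(compound - median DMSO)/(median 500 nM thapsigargin - median DMSO). Primary screen was single-pass; confirmation screen in triplicate (mean ± SD).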
For `COc1ccc(-c2csc(N(CC3CCCO3)C(=O)CCl)n2)cc1` (stereo not given), the “XBP1-RLuc splicing reporter activation” value worked out at 2.74 ± 0.89.
Next, `COc1ccccc1/C=N/Nc1nc(-c2ccccc2)cc(=O)[nH]1`: 7.58 ± 1.9.
To `O=C1/C(=C/c2ccc(O)c(O)c2)SC(=S)N1c1ccc(O)cc1` belongs 14.6 ± 1.1; to `COc1ccc(/C(C)=N/OC/C(O)=C(\C#N)c2nc3ccccc3[nH]2)cc1OC`, 24.6 ± 1.4.
Next, `COC(=O)c1ccc(C(=O)Nc2ccccc2N)cc1`: 9.29 ± 0.17; `Cc1cnc(NC(=O)c2sc3nc4c(C)cccc4cc3c2N)s1`: 32.6 ± 0.95; `O=C1/C(=C/c2ccc(O)c(O)c2)Oc2cc(O)ccc21`: 12.6 ± 0.23.
With `O=C1N/C(=C\c2ccc(O)cc2)C(O)=C1C=NCc1ccccc1`, the “XBP1-RLuc splicing reporter activation” value was found to be 49.1 ± 2.3.
Next, `O=C(NCCc1ccc(O)cc1)c1ccc2nc(-c3csc4ccccc34)sc2c1`: 18.8 ± 1.8; `Cc1nc(-c2ccc(C(=O)Nc3ccc(O)cc3)cc2)cs1`: 19.3 ± 0.19.
To `COc1ccc(/C=C/c2nc3cc([N+](=O)[O-])ccc3s2)cc1O` belongs 4.47 ± 0.66; to `Cc1ccc(-c2csc(Nc3ccc(O)cc3)n2)cc1`, 21.3 ± 2.7.
Next, `O=C(NCCCn1ccnc1)c1cc(-c2cccs2)on1`: 7.54 ± 0.78; `N#Cc1c(NC(=O)c2ccc3c(c2)OCO3)sc2c1CCCC2`: 2.57 ± 0.57; `N#Cc1c(NC(=O)c2cnccn2)sc2c1CCCC2`: 2.98 ± 3.5.
Regarding `CCCCCCc1ccc(-c2ncc(N)cn2)cc1`, the “XBP1-RLuc splicing reporter activation” value is 12.9 ± 0.42.
To `COc1ccc2[nH]c3c(N4CCCCC4)ncnc3c2c1` belongs 4.28 ± 0.66; to `COc1ccc(C2C=C3Oc4ccccc4N=C3NN2)cc1` (stereo not given), 4.19 ± 0.13; to `Nc1cn(-c2ccccc2)nc1-c1cccs1`, 50.6 ± 2.8.
To `Nc1ccccc1NC(=O)c1ccc(C(=O)Nc2ccccc2N)cc1` belongs 4.04 ± 0.55; to `COc1cccc(-c2nc3ccc(N)cc3[nH]2)c1`, 9.9 ± 1.3; to `Cc1ccc2c(N)c(C(=O)c3ccc4c(c3)OCO4)sc2n1`, 5.3 ± 0.72.
As for `COc1ccc2c(Cl)c(C(=O)Nc3ccccc3C(N)=O)sc2c1`, the “XBP1-RLuc splicing reporter activation” value amounted to 4.82 ± 1.1.
Next, `CCCCCCOc1ccc(/C(C)=N/NC2=NCCN2)cc1[N+](=O)[O-]`: 15 ± 0.76; `Oc1ccc(/C=N/Nc2cccc3cccnc23)cc1O`: 17.3 ± 2.3; `CCc1nc2sc(C(=O)c3ccccc3)c(N)c2cc1C`: 2.72 ± 1.5.
`O=C(Nc1ccc(Cl)cn1)c1ccc(Cl)cc1Cl`: the “XBP1-RLuc splicing reporter activation” value is 0.717 ± 0.56.
To `CN(C)c1ccc(/C=N/NC(=O)c2cccc(Br)c2)cc1` belongs 1.93 ± 3.2; to `C=CCNC(=O)c1cc(-c2cccs2)on1`, 7.78 ± 0.96; to `O=C(COC(=O)c1ccc(O)c(O)c1)Nc1nc(-c2ccccc2)cs1`, 18.6 ± 3.9.
Next, `O=C1NC(=Nc2ccccc2)S/C1=C/c1ccc(O)c(O)c1`: 20.9 ± 2.1; `O=C(Nc1ccccc1O)c1cc2ccccc2o1`: 7.88 ± 0.66; `O=C(/C=C/c1ccco1)Nc1ccccn1`: 0.777 ± 0.52.
In the case of `Nc1ccc(-c2nc3cc(N)c(Cl)cc3[nH]2)cc1`, the “XBP1-RLuc splicing reporter activation” value is 16 ± 1.
Next, `COc1cccc(/C=N\NC(=O)c2n[nH]c3c2CCC3)c1`: 2.25 ± 1.
To `NC(=O)c1c(NC(=O)COc2ccccc2)sc2c1CCC2` belongs -0.209 ± 0.99.
Next, `COc1ccccc1OCC(=O)Nc1cc(C)ccc1O`: 19.6 ± 1.9; `Cc1ccc(O)c(N/C=C/C(=O)c2ccc(F)cc2)c1`: 10.3 ± 7.9; `CS(=O)(=O)c1ncc(Cl)c(C(=O)C(C#N)c2nc3ccccc3s2)n1` (stereo not given): 19.5 ± 4.9.
As to `CCOc1cccc(C(=O)Nc2ccc(-c3nc4ccc(C(=O)c5ccccc5)cc4[nH]3)cc2)c1`, the “XBP1-RLuc splicing reporter activation” value turned out to be 94 ± 5.
